# The supplement of paper PMC11060735
# Where a name gives a salt, the structure may show the parent alone. ± gives the standard deviation of the averaged measurements. In all, about 1,800 compounds were measured (“GFP- (p16Ink4a-) cell count relative to negative-control wells”: median about 0.99, lowest 2% from about 0.5 on). The full list was thinned out, with the lowest values kept by preference.
# Tested on: mouse p16Ink4a+/- lung fibroblasts (INKBRITE, bleomycin-injured)
# Test: GFP- (p16Ink4a-) cell count relative to negative-control wells (fold of vehicle); higher = more p16Ink4a- cells surviving
# Details: 1 µM; 3 days
row,Compound,GFP-
1,CNCC[C@@H](Oc1ccccc1C)c1ccccc1 [Atomoxetine],1.04
2,CN1CC[C@H](c2c(O)cc(O)c3c(=O)cc(-c4ccccc4Cl)oc23)[C@H](O)C1 [Flavopiridol],0.326
3,CC(C)C1CCC(C(=O)N[C@H](Cc2ccccc2)C(=O)O)CC1 (stereo partly specified) [Nateglinide],1.06
4,CCC(=O)N1CCN(c2ccc(-n3c(=O)ccc4cnc5ccc(-c6cnc7ccccc7c6)cc5c43)cc2C(F)(F)F)CC1 [Torin 1],0.571
5,C[C@@H]1CN(c2c(F)c(N)c3c(=O)c(C(=O)O)cn(C4CC4)c3c2F)C[C@H](C)N1 [Sparfloxacin],1.02
6,C=CCc1cccc(/C=N/NC(=O)CN2CCN(Cc3ccccc3)CC2)c1O,0.654
7,CCCCN1CCCCC1C(=O)Nc1c(C)cccc1C (stereo unspecified) [Bupivacaine],1.13
8,Clc1ccc(Nc2nnc(Cc3ccncc3)c3ccccc23)cc1 [Vatalanib],0.918
9,"NC(=O)N1c2ccccc2CC(=O)c2ccccc21 [Oxcarbazepine, Trileptal]",1.06
10,Cc1cccc(C)c1OCC(=O)N[C@@H](Cc1ccccc1)[C@@H](O)C[C@H](Cc1ccccc1)NC(=O)[C@H](C(C)C)N1CCCNC1=O [Lopinavir],0.947
11,C[C@@]1(C(=O)Nc2ccc(F)nc2)CCCN1c1nc(Nc2cc(C3CC3)[nH]n2)c2cccn2n1,0.776
12,C[C@H]1C[C@@H]2[C@H]([C@@H](O)C[C@@]3(C)[C@H]2CC[C@]3(O)C(=O)CO)[C@@]2(C)C=CC(=O)C=C12 [Methylprednisolone],0.847
13,COC(=O)C1=C(C#N)N=C(C)/C(=C(\O)OC(C)C)C1c1cccc([N+](=O)[O-])c1 (stereo unspecified) [Nilvadipine],0.683
14,CN1CCC(NC(=O)c2cc(-c3c(O)cc(O)cc3Oc3ccc([N+](=O)[O-])cc3)on2)CC1,1.03
15,O=C(c1ccc(F)cc1)C1CCN(CCn2c(=O)[nH]c3ccccc3c2=O)CC1 [Ketanserin Tartrate],0.924
16,Cc1ccc(CNc2ncnc3ccc(-c4ccc(CO)o4)cc23)o1,0.793
17,CC(=O)O[C@@]12CO[C@@H]1C[C@H](O)[C@@]1(C)C(=O)[C@H](O)C3=C(C)[C@@H](OC(=O)[C@H](O)[C@@H](NC(=O)OC(C)(C)C)c4ccccc4)C[C@@](O)([C@@H](OC(=O)c4ccccc4)[C@H]21)C3(C)C [Docetaxel],0.447
18,CC(C)C[C@H](NC(=O)[C@H](CCc1ccccc1)NC(=O)CN1CCOCC1)C(=O)N[C@@H](Cc1ccccc1)C(=O)N[C@@H](CC(C)C)C(=O)[C@@]1(C)CO1 [Carfilzomib],0.433
19,CS(=O)(=O)N1CCN(Cc2cc3nc(-c4cccc5[nH]ncc45)nc(N4CCOCC4)c3s2)CC1,0.676
20,CO[C@H]1C(=O)[C@]2(C)[C@@H](OC)C[C@H]3OC[C@@]3(OC(C)=O)[C@H]2[C@H](OC(=O)c2ccccc2)[C@]2(O)C[C@H](OC(=O)[C@H](O)[C@@H](NC(=O)OC(C)(C)C)c3ccccc3)C(C)=C1C2(C)C [Cabazitaxel],0.558
21,CCOC(=O)[C@H](CCc1ccccc1)N[C@@H](C)C(=O)N1CCC[C@H]1C(=O)O [Enalapril],1
22,COc1cc2nccc(Oc3ccc(NC(=O)Nc4cc(C)on4)c(Cl)c3)c2cc1OC [Tivozanib],1.01
23,COCCO/C(O)=C1\C(C)=NC(C)=C(C(=O)OC(C)C)C1c1cccc([N+](=O)[O-])c1 (stereo not drawn) [Nimodipine],1.06
24,CCOC(=O)C1=C(C)N=C(C)/C(=C(/O)OCC)C1c1ccccc1/C=C/C(=O)OC(C)(C)C (stereo not drawn) [Lacidipine],1.08

row,Compound,GFP-
1,CN(C)c1ccc(C(=C2C=CC(=[N+](C)C)C=C2)c2ccc(N(C)C)cc2)cc1 [Gentian Violet],0.494
2,CC1(C)SC2C(NC(=O)[C@H](NC(=O)N3CCNC3=O)c3ccccc3)C(=O)N2C1C(=O)O (stereo partly specified) [Azlocillin sodium salt],0.956
3,Cc1c(C(=O)NN2CCCCC2)nn(-c2ccc(Cl)cc2Cl)c1-c1ccc(I)cc1,1.06
4,C=CC(=O)Nc1ccc2ncnc(Nc3cccc(Br)c3)c2c1,0.994
5,COc1cccc2c1C(=O)c1c(O)c3c(c(O)c1C2=O)C[C@@](O)(C(=O)CO)C[C@@H]3O[C@H]1C[C@H](N)[C@H](O)[C@H](C)O1 [Doxorubicin],0.72
6,Cn1cc(-c2ccc3ncc(Cc4ccc5ncccc5c4)n3n2)cn1,1.01
7,CC(C)C[C@H](NC(=O)CNC(=O)c1cc(Cl)ccc1Cl)B(O)O [Ixazomib],0.394
8,COc1cc2nccc(Oc3ccc(NC(=O)C4(C(=O)Nc5ccc(F)cc5)CC4)cc3)c2cc1OC [Cabozantinib],0.824
9,"C[N+](C)(C)CC(O)CC(=O)O (stereo not drawn) [Carnitine Hydrochloride, Carnitine (dl) Hydrochloride]",1.1
10,CC1(C)O[C@@H]2C[C@H]3[C@@H]4CCC5=CC(=O)CC[C@]5(C)[C@@]4(F)[C@@H](O)C[C@]3(C)[C@]2(C(=O)CCl)O1 [Halcinonide],1.02
11,O=C(NC(Cc1cc(O)nc2ccccc12)C(=O)O)c1ccc(Cl)cc1 (stereo not drawn) [Rebamipide],1.02
12,C[C@@H](CN1CC(=O)NC(=O)C1)N1CC(=O)NC(=O)C1 [Dexrazoxane],0.899
13,CC(C)=CCC[C@](C)(O[C@@H]1O[C@H](CO[C@@H]2OC[C@@H](O)[C@H](O)[C@H]2O)[C@@H](O)[C@H](O)[C@H]1O)[C@H]1CC[C@]2(C)[C@@H]1[C@H](O)C[C@@H]1[C@@]3(C)CC[C@H](O[C@@H]4O[C@H](CO)[C@@H](O)[C@H](O)[C@H]4O)C(C)(C)[C@@H]3CC[C@]12C [Gynostemma Extract],1.07
14,Cc1[nH]c(/C=C2\C(=O)Nc3ccc(S(=O)(=O)Cc4c(Cl)cccc4Cl)cc32)c(C)c1C(=O)N1CCC[C@@H]1CN1CCCC1,0.404
15,O=S(=O)(c1ccccc1)N(CC(F)(F)F)c1ccc(C(O)(C(F)(F)F)C(F)(F)F)cc1,0.972
16,C=C1CC[C@H](O)C/C1=C/C=C1\CCC[C@]2(C)[C@@H]([C@H](C)CCCC(C)(C)O)CC[C@@H]12 [Calcidiol],1.2
17,CCCC(C)NC(=O)c1ccc(Cl)c(Cl)c1 (stereo unspecified),1.14
18,O=C1C[C@@H](c2ccc(O)cc2)Oc2cc(O)cc(O)c21 [Naringenin],0.938
19,Cc1nc(O)c2cc(CN(C)c3ccc(C(=O)N[C@@H](CCC(=O)O)C(=O)O)s3)ccc2n1 [Raltitrexed],1.01
20,CC1CNc2c(cccc2S(=O)(=O)N[C@@H](CCCN=C(N)N)C(=O)N2CC[C@@H](C)C[C@@H]2C(=O)O)C1 (stereo partly drawn) [Argatroban],1.09
21,Sc1ncnc2[nH]cnc12 [Mercaptopurine],1.05
22,O=S(=O)(O)c1cc(O)ccc1O [Ethamsylate],0.995
23,Cc1cc(=O)oc2cc(O)ccc12 [7-hydroxy-4-methyl-2H-chromen-2-one],1.08
24,Cc1c[nH]c(-c2cnc(NCCNc3ccc(C#N)cn3)nc2-c2ccc(Cl)cc2Cl)n1,1.14

row,Compound,GFP-
1,O=C1NC(=O)/C(=C/c2cccc(C(F)(F)F)c2)S1,0.979 ± 0.056
2,CCn1cc(-c2ccnc3[nH]c(-c4cccc(CN(C)C)c4)cc23)c(-c2ccc(NC(=O)N(C)C)cc2)n1,0.658 ± 0.17
3,CCOc1ccn(-c2ccc(F)cc2)c(=O)c1C(=O)Nc1ccc(Oc2ccnc(N)c2Cl)c(F)c1,0.736
4,CC(=O)O[C@]1(C(C)=O)CC[C@H]2[C@@H]3C[C@H](C)C4=CC(=O)C=C[C@]4(C)[C@@]3(F)[C@@H](O)C[C@@]21C [Fluorometholone Acetate],1.14
5,Cc1ccc(S(=O)(=O)/C=C/C#N)cc1,0.854
6,Cc1[nH]c2ccccc2c1CCNC(=O)c1cccs1 [N-[2-(2-methyl-1H-indol-3-yl)ethyl]thiophene-2-carboxamide],1.11
7,"CC(=O)[C@]1(O)Cc2c(O)c3c(c(O)c2[C@@H](O[C@H]2C[C@H](N)[C@H](O)[C@H](C)O2)C1)C(=O)c1ccccc1C3=O [Idarubicin, Idarubicin Hydrochloride]",0.224
8,CCN(CC)CC#CCOC(=O)C(O)(c1ccccc1)C1CCCCC1 (stereo unspecified) [Oxybutynin],0.971
9,COCC(=O)NC/C=C/c1ccc2ncnc(Nc3ccc(Oc4ccc(C)nc4)c(C)c3)c2c1,1.06
10,CCOC(=O)c1ccc(C#Cc2ccc3c(c2)C(C)(C)CCS3)nc1 [Tazarotene],1.05
11,CCCCc1ncc(/C=C(\Cc2cccs2)C(=O)O)n1Cc1ccc(C(=O)O)cc1 [Eprosartan],0.961
12,CC(C(=O)O)c1ccc2c(c1)CC(=O)c1ccccc1S2 (stereo unspecified) [Zaltoprofen],1.01
13,O=C(O)C1=CO[C@@H](O[C@@H]2O[C@H](CO)[C@@H](O)[C@H](O)[C@H]2O)[C@@H]2C(CO)=CC[C@H]12 [Geniposidic acid],1.05
14,COc1cc(-c2cc3ccccc3[nH]2)[nH]c1/C=C1\N=C(C)C=C1C [Obatoclax Mesylate],0.249
15,O=C(O)CCc1ccc(NCc2cccc(Oc3ccccc3)c2)cc1,0.98
16,Cc1[nH]c(/C=C2\C(=O)Nc3ccc(S(=O)(=O)N(C)c4cccc(Cl)c4)cc32)c(C)c1C(=O)N1CCN(C)CC1,0.704
17,CC(C)c1ccc(NC(=O)Cn2cnc3c2c(=O)n(C)c(=O)n3C)cc1,0.98
18,OC[C@@H](O)CN1CCN(c2ccccc2)CC1 [Levodropropizine],1.05
19,CC1=C(C(=O)OC2CCCCC2)C(c2ccc([N+](=O)[O-])cc2)C2=C(O)CC(C)(C)CC2=N1 (stereo unspecified),0.82
20,C[C@]12CC[C@H](O)CC1=CCC1C2CC[C@]2(C)C(n3cnc4ccccc43)=CCC12 (stereo partly drawn) [Galeterone],1.11
21,N=C(N)Nc1ccc(C(=O)Oc2ccc3cc(C(=N)N)ccc3c2)cc1 [Nafamostat],1.16
22,CN1CCN(c2c(F)cc3c(=O)c(C(=O)O)cn4c3c2OCN4C)CC1 [Marbofloxacin],1.07
23,COC[C@H](NC(=O)c1cnc(C)s1)C(=O)N[C@@H](COC)C(=O)N[C@@H](Cc1ccccc1)C(=O)C1(C)CO1 (stereo partly specified) [Oprozomib],0.381
